Consider 69 sequences from PubChem BioAssay AID1347426 (Functional Genomics Laboratory (NCATS/FGL), 2020).

Out of some 31,000 sequences screened, about 1,400 (4.5%) were called active. Shown is part of a subset that was picked to be rich in actives. Unmarked numbers belong to inactive results.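 The calls were made as follows: active = median seed-adjusted z-score above 1 or below -1; inactive = the rest.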

This assay is described as follows: Novel Modifiers of Survival Motor Neuron (SMN) Protein: Gene Identification via Genome-wide siRNA Screen.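 Also: luminescence tracks full-length SMN protein made from the SMN2 reporter.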 As to conditions: HEK293T SMN2-luciferase reporter, siRNA knockdown, 72 h; actives lie on both sides. Put shortly:
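Genome-wide siRNA screen (10418 genes, 3 siRNAs each, 1 pmol per well) by reverse transfection in HEK293T cells stably carrying an SMN2-luciferase reporter; luminescence after 72 hours, normalized to negative-control siRNA, log10-transformed, MAD-scored.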
(Reporter assays use an easily measured gene product as a stand-in for the process of interest.)
As for AGAGCUAUGCUUUAGGUCUTT against S100A2, the median seed-adjusted z-score was -0.0951.

For the sequence GGGAGUCUUUCUUCGGGAATT against ABCG1, the median seed-adjusted z-score was -0.609.

Turning to GAGAGCAACUUAAAGACGATT against ST18, the median seed-adjusted z-score was 0.0762.

On to UGCUUAUGAUCAACAUUUATT against LSM3, for which the median seed-adjusted z-score is -1.36 (active).

For GCCUAUCCUAGAACCAUCATT against KLK14, the median seed-adjusted z-score is -0.0998.

In the case of GUCUUGUAGAAAUCUCAGATT against RFC3, the median seed-adjusted z-score is 0.733.

With GCAGUAAUGUUGAUAUAGATT against VDAC3, the median seed-adjusted z-score was 0.646.

As for GAAUGUUCAAGAUCGAUUUTT against RANBP2, the median seed-adjusted z-score is 1.53 (active).

For the sequence CUGGAAUGGUUGUCUGGUATT against SERTAD1, the median seed-adjusted z-score is 0.376.

Turning to GCAUGGAAGUGUACGAGUATT against THBS3, the median seed-adjusted z-score was 0.429.

As to GGAUCUGCACAGUCUUCUATT against PSKH2, the median seed-adjusted z-score is 0.0439.

For GCUGCUCACUGUUUCAUGATT against PRSS36, the median seed-adjusted z-score is 0.589.

As to CCUCAUAAGUGUAAGAUAUTT against ZNF799, the median seed-adjusted z-score was -1.02 (active).

Turning to GAAUGAUUUUCCAAAUGGATT against SLC25A21, the median seed-adjusted z-score is -0.219.

With GGGUUGCUAGAAAAUCGUATT against USP37, the median seed-adjusted z-score is 0.0907.

For GCAGAUCUCGCUACAGGGATT against SFRS2B, the median seed-adjusted z-score is -0.272.

In the case of GCAAUAAGAGAGAUCAGUATT against PDSS1, the median seed-adjusted z-score was -0.287.

In the case of CCCAGUCUGUGAAACCGAATT against JMJD3, the median seed-adjusted z-score is 0.871.

In the case of GGUCCGUGACGAGAAGUUATT against RAB4A, the median seed-adjusted z-score is 0.0022.

In the case of GCACCUCACCCAUCAAUGATT against RERE, the median seed-adjusted z-score is 0.129.

With GAUUUUAGCACUACAACAATT against ZNF664, the median seed-adjusted z-score was 1.08 (active).

In the case of ACCUGAUGGUGGGCGCAAATT against MYBPC3, the median seed-adjusted z-score is 0.304.

For the sequence CCAUGUGAUUAUGUACUCATT against ELOVL4, the median seed-adjusted z-score is 0.166.

As for GCAUCUGCUGUAUCGAUGATT against MCM4, the median seed-adjusted z-score was 0.0057.

Regarding GGAUUACAGGAGACCCAUATT against FUBP1, the median seed-adjusted z-score is -1.52 (active).

On to GGACUCAGACGAGUUUUAUTT against CYP11B1, for which the median seed-adjusted z-score was -0.199.

In the case of GCGGUACUUUGAGCAGUUATT against P4HA2, the median seed-adjusted z-score is 0.

As for GCACCAUUCUAACAAUGGATT against NANS, the median seed-adjusted z-score is -1.54 (active).

On to CAGCGGAUGUGUUCAGUCUTT against PKMYT1, for which the median seed-adjusted z-score was 0.65.

In the case of GGAUGGAACUUUACCCUCATT against MKL2, the median seed-adjusted z-score was -0.863.

With GGAUGCUCCAAGUCUGUCATT against GPR179, the median seed-adjusted z-score is -0.513.

With CGUGUGGACUUGACAAGCATT against OBSCN, the median seed-adjusted z-score is -0.798.

Regarding GCAGGCUAAUCGCAAUGAATT against ANXA13, the median seed-adjusted z-score was -0.467.

Regarding GGGACCGAGAGAUCAGAUATT against PPAP2C, the median seed-adjusted z-score is -1.12 (active).

Regarding CCUGCCCAGAGAUACGAAATT against SMURF1, the median seed-adjusted z-score was -1.4 (active).

For the sequence GCUUAUAGCUGCUACAAUUTT against MTMR1, the median seed-adjusted z-score was -0.0204.

For GCCUCACGUUUGUCAGUAUTT against WNK3, the median seed-adjusted z-score was -0.466.

Regarding GGGAAGAUCCUGUACAUCUTT against PER2, the median seed-adjusted z-score is -0.113.

In the case of CAGUGACUGUUGUUGGUCUTT against PKD1L3, the median seed-adjusted z-score was -0.658.

Consider GGCCGGUGUUUGACGACAATT against STK32C, for which the median seed-adjusted z-score was -0.311.

Regarding CCGCUUGACUAUGAGCUCATT against TTC7A, the median seed-adjusted z-score was -0.303.

Consider GGCUAGUGAUAUACUAUAUTT against RPS6KA6, for which the median seed-adjusted z-score was -0.0821.

Regarding GGGUCAUGCAGCAUCAAUATT against ITGAM, the median seed-adjusted z-score was -1.56 (active).

On to GCAGGAGACUCAAAGAUUUTT against DDO, for which the median seed-adjusted z-score was -0.202.

With GGACGAAGGACGUGCUGUUTT against SHC2, the median seed-adjusted z-score was -0.207.

For GGCGAGGCUUUAUAGUUGATT against ZNF589, the median seed-adjusted z-score was -0.0897.

Regarding CAUCCGAUCUGAUAGGUCUTT against EFEMP1, the median seed-adjusted z-score is 0.0157.

As to UCUGGCUUAUUAUAACUAUTT against ACOT2, the median seed-adjusted z-score is 0.578.

For GCUACGAAAUGCUUGCUCATT against GALT, the median seed-adjusted z-score is 0.484.

GGUGUUUGAUUGUGAGAAUTT against UBE2G1: the median seed-adjusted z-score is 0.174.

With GGCUGUGCAUAAACGAGAATT against GTF2E1, the median seed-adjusted z-score is 1.76 (active).

For the sequence GAUCCGUUCUGAUUAGUGATT against EZH1, the median seed-adjusted z-score is 0.268.

Turning to CAUGUUAAUUGUUAAGGAUTT against WFDC8, the median seed-adjusted z-score is 0.0427.

Consider GCAAGAGAAUUAAACUGCATT against RAB8A, for which the median seed-adjusted z-score is -0.0436.

In the case of CCAACUCAUUGAUAGGGAUTT against PRPH2, the median seed-adjusted z-score was 0.0931.

Consider CAAAAAUGAUUGCGAAUGATT against APOL4, for which the median seed-adjusted z-score was -0.54.

Turning to GACUGUAUCCAAACGAAUUTT against SLITRK2, the median seed-adjusted z-score was -0.246.

GGUCUAACUCAAUAAUGGATT against REV3L: the median seed-adjusted z-score is 0.062.

Consider CACCAUCUCCGGGAACAGATT against FUT1, for which the median seed-adjusted z-score is 0.000845.

As to CAGAUGAAAUACUACUUCUTT against ARD1A, the median seed-adjusted z-score was -1.05 (active).

Regarding AGGCCGUGCUCUUCACCUATT against FAAH, the median seed-adjusted z-score is 0.373.

For GAUAUUGCACAAAUCUAUATT against UBE2D1, the median seed-adjusted z-score was 0.508.

In the case of GCUGGUUUAUUUAACUCGATT against E2F6, the median seed-adjusted z-score was -0.299.

For the sequence GGACGGAAAACAGUCUUAATT against OAS2, the median seed-adjusted z-score is 0.0758.

On to CGAUAUUUAUCCUUACCUATT against SLC9A2, for which the median seed-adjusted z-score is -1.02 (active).

Turning to GAAGCUUACAGAUUCGAUATT against CNTNAP2, the median seed-adjusted z-score was -0.196.

Regarding GAGAAAAAGCGGAUCAAGATT against GRK6, the median seed-adjusted z-score is -0.862.

For GGAGGUCUCCUACAUCAAATT against ZAN, the median seed-adjusted z-score was 0.736.

CUGCUGUUGUUACUACCCATT against USF1: the median seed-adjusted z-score is 0.16.
